Data on 51 molecules can be found in ChEMBL document CHEMBL3988442, “University of Dundee, Small-Polar-MMV Screening Library” (2021).

The structures appear in SMILES notation. Hit rate of the full screen: of about 48,000 compounds, about 13,000 (27%) showed an effect of 50% or more. This is one part of the list.

The test system of this assay is Wolbachia pipientis. Kind of assay: Anti-Wolbachia Cell-Based Screen. Set-up: scale not given: in the data most compounds retested in dose-response had high values. The class given is functional. Conditions: 5 µM.
In the case of `COCCNC(=O)[C@H]1C[C@@H]2CCN(c3ccccc3)C[C@H]2O1.O=C(O)C(F)(F)F`, the “Percent Effect” value is given as 88.58%.
As for `Cc1nnn2c1COC(CNCc1ccccn1)C2.O=C(O)C(F)(F)F` (stereo unspecified), the figure is -4.028%; as for `Cc1nc(C)c(C(=O)N2CCc3[nH]nc(COc4ccccc4)c3C2)s1`, 5.403%.
As for `Cc1cc(C(=O)NCCN2CCCc3ccccc32)[nH]n1`, the figure is -6.772%; as for `CN1CCCC1c1nccnc1-c1ccc(C(=O)O)cc1` (stereo unspecified), 141.8%.
As for `Cc1nc(C)c(-c2nnc(SCC(=O)O)n2C(C)c2ccccc2)o1` (stereo unspecified), the figure is 4.033%.
Consider `CCS(=O)(=O)NCC1Cn2nnc(-c3cccc(C)c3)c2CO1` (stereo unspecified), for which the “Percent Effect” value is -10.41%.
Then `CC(C)Cc1cc(-c2cc(-c3ccc[nH]3)nc(N)c2C#N)n[nH]1`, with 126.8%.
Then `COCCC(=O)N1Cc2cnc(Cc3ccc(OC)cc3)nc2C1`, with -12.22%.
As for `O=C1CCSCC(C(=O)N2CCCC2)N1` (stereo unspecified), the figure is -10.11%.
Turning to `Cc1nn(Cc2ccc(C(=O)NCCCN3CCCC3=O)o2)c(C)c1Cl`, the “Percent Effect” value was 113%.
Then `O=C(C[C@@H]1COC[C@H]2CN(C3CCCC3)C[C@@H]12)NCc1cccnc1.O=C(O)C(F)(F)F.O=C(O)C(F)(F)F`, with 105.3%; and `CSCCC(=O)N1CCCC1c1ccsc1` (stereo unspecified), with -16.09%; and `NC(=O)N1CCCC1COC(=O)c1ccc(F)cc1Br` (stereo unspecified), with -14.4%.
Then `CS(=O)(=O)N1CCOCC2(CCN(C(=O)c3cccnc3)CC2)C1.O=C(O)C(F)(F)F`, with -2.226%.
As for `NC(=O)CCn1ccc(NC(=O)c2ccc(OCC3CC3)cc2)n1`, the figure is -25.96%; as for `O=S(=O)(CCCn1cncn1)Cc1ccc(F)cc1Cl`, 8.322%; as for `O=C(NCc1cn2c(n1)CN(Cc1cccc(F)c1)CC2)C1CCC1.O=C(O)C(F)(F)F`, -4.288%.
Turning to `Cc1cnc(N2CCC3(CC2)CN(c2ccsc2)C(=O)CO3)nc1.O=C(O)C(F)(F)F`, the “Percent Effect” value came out at 15.19%.
Then `CC(C)(CO)CCCNC(=O)NC1(c2ccccc2F)CC1`, with 114.3%; and `Cc1cnc(NCc2ccc(S(=O)(=O)N(C)C(C)C)cc2)nc1C`, with -3.312%; and `Cc1noc(-c2ccnc(N3CCN(C4CCOCC4)CC3)c2)n1`, with 8.096%.
As for `COCCN(Cc1cnn(C)c1)Cc1ccc(C)o1`, the figure is 2.974%.
Regarding `CC(C)CC(=O)N1CC[C@@H]2[C@H](CC1)N(S(C)(=O)=O)CCS2(=O)=O`, the “Percent Effect” value is given as 1.552%.
In the case of `CC(=O)NCc1ccc(-n2ccnc2C)nc1`, the “Percent Effect” value is recorded as 28.24%.
With `CC(=O)N1CCN(CCNS(=O)(=O)c2cccc(F)c2)CC1`, the “Percent Effect” value was determined as 146.4%.
As for `Cc1c(CN2CCc3nc4sccc4c(=O)n3CC2)cnn1C.Cl`, the figure is 100.5%.
With `Cc1ccc(NC2CCN(C(=O)c3cnc(C)s3)CC2)nn1`, the “Percent Effect” value is listed as -2.09%.
Turning to `CC(O)CN1CCN(Cc2cccc(C(=O)N(C)C)c2)CC1` (stereo unspecified), the “Percent Effect” value is on record as -11.87%.
For the molecule `Cc1nc(N(Cc2ccncc2)CC2CCCO2)c2ccsc2n1` (stereo unspecified), the “Percent Effect” value amounted to 2.161%.
As for `O=C(C1CC1)N1CC[C@H](c2nnc(Cc3c[nH]c4ccccc34)o2)C1`, the figure is -9.274%.
Then `CCC1CN(CC(=O)NCCC#N)CCO1` (stereo unspecified), with -6.003%.
Then `CC(CCN1CCC(n2cc(CCO)nn2)CC1)c1ccccc1` (stereo unspecified), with 92.59%.
On to `Cn1cc(NC(=O)N2CCC(CN3CCCC3)CC2)ccc1=O`, for which the “Percent Effect” value is reported as -5.518%.
As for `CO[C@H]1CCN(S(=O)(=O)c2cn(C)cn2)[C@H]1Cc1ccncc1`, the figure is -4.113%; as for `Cc1ccc(C(=O)N2CCC(c3noc(-c4cccnc4)n3)CC2)cn1`, 104.3%; as for `Cc1cc(C(=O)N(C)S(=O)(=O)C(C)C)ccc1F`, -2.598%.
Then `Cc1nc(C2CCCN2Cc2nnc(Cc3ccccc3)o2)no1` (stereo unspecified), with -12.76%.
As for `COc1ccccc1[S+]([O-])CC(=O)NCc1cc(F)cc(F)c1` (stereo unspecified), the “Percent Effect” value was found to be -8.178%.
As for `CC(C)CNc1nc(C(=O)/N=c2\[nH]nc(C(C)(C)C)s2)cs1`, the figure is 9.925%.
As for `CN1CCCN(C[C@@H]2CN(C(=O)CCC3CCCC3)C[C@@H]2CO)CC1`, the figure is 0.9084%; as for `CC(C)n1ccnc1C1CCN(C(=O)c2ccc(SCCO)cc2)CC1`, -4.655%; as for `COCCCn1ccc(NCc2cnc(C(C)(C)C)s2)n1`, 1.35%.
On to `Cc1cc(C(=O)Nc2ccc3c(c2)N(C)CCN(C)C3)on1`, for which the “Percent Effect” value amounted to 108.1%.
As to `Cc1nn(C)c(N(C)C)c1CNCC(O)c1ccccc1F` (stereo unspecified), the “Percent Effect” value turned out to be 78.77%.
As for `O=C(CSCC1CC1)N1CCCN(Cc2ccc(F)cc2)CC1`, the figure is 113.6%; as for `O=C(NCC1CC(=O)N(CCc2ccccc2)C1)c1c(F)cccc1F` (stereo unspecified), -5.982%.
For `Cc1cc(C[C@@H]2CCC[C@H]2NCc2cc(F)ccc2F)on1.O=C(O)CC(O)(CC(=O)O)C(=O)O`, the “Percent Effect” value was 83.79%.
As for `Cn1ccc(C(=O)N2CCC3(CC2)CC(Nc2cnccn2)CO3)n1` (stereo unspecified), the figure is 103.2%.
As for `Cc1ccc(CNC(=O)N2CCOCC2C2CC2)cc1F` (stereo unspecified), the figure is -8.546%; as for `O=C1CC[C@H]2CN(c3ncccc3F)CC[C@H]2N1CCc1ccccc1`, 4.939%.
